{"source": "PubChem BioAssay (EPA / NIEHS)", "note": "Where “and” joins values, the source holds several entries; their conditions need not be identical. Equal values may be shown once. Records with an inconclusive call do not appear. Calls of active or inactive are those of the source. The calls were made as follows: active = hit-call score of the fitted dose curve at least 0.9, where 1 is the maximum; inconclusive = response in the unintended direction; inactive = score below 0.9.", "data": [{"experiment": "TOX21_p53_BLA_p4_viability: Viability Assessment in the Tox21 HCT-116 p53 Agonism Beta-lactamase Assay, Phase 4 (AID 2283597);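 also: hits lower the luminescence signal meaning cytotoxicity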", "from_the_text": "TOX21_p53_BLA_p4 is a cell-based, single-readout assay that uses HCT116, a human intestinal cell line, […] in a 1536-well plate.TOX21_p53_BLA_p4_viability is an assay readout measuring cellular ATP content and detected with CellTiter-Glo Luciferase-coupled ATP quantitation.TOX21_p53_BLA_p4_viability used a type of viability reporter where loss-of-signal activity can be used to understand changes in the cell viability. Furthermore, this assay endpoint can be referred to as a secondary readout, because this assay has produced multiple assay endpoints where this one serves a viability function. To generalize the intended target to other relatable targets, this assay endpoint is annotated to the cell cycle intended target family, where the subfamily is cytotoxicity.\nThawing Method: Place 14 mL of pre-warmed thaw medium into a 15 mL of conical tub. Remove the vial of cells to be thawed from liquid nitrogen and thaw rapidly by placing at 37C in a water bath with gentle agitation for 1-2 minutes. Decontaminate the vial by wiping with 70% ethanol before opening in a biological safety cabinet. Transfer the vial contents drop-wise into 14 mL of thaw medium in a sterile 15-mL conical tub. Centrifuge cells at 900 rpm for 4 minutes and resuspend in thaw medium. Transfer contents to the T75 tissue culture flask containing Thaw Medium and place flask in a humidified 37C/5% CO2 incubator. Switch to growth medium at first passage.Propagation Method: Aspirate medium, rinse once in DPBS, add 0.25% Trypsin/EDTA and swirl to coat the cell evenly. Add an equal volume of Growth Medium to inactivate Trypsin after 2-3 minutes incubation at 37C. Centrifuge cells at 900 rpm for 4 minutes and resuspend in growth medium. Cell should be passage or fed at least twice a week.Assay Protocol: Harvest cells from culture in growth medium and resuspend in assay medium. 2.2 Dispense 4000 cells/5 uL/well into 1536-well black/clear bottom plates using a Multidrop dispenser. After the cells were incubated at 37C for 5 hours, 23 nL of compounds dissolved in DMSO were transferred to the assay plate by a PinTool resulting in a 217-fold dilution. Incubate the plates for 16 hours at 37C, 5% CO2. Add 1 uL of 6X LiveBLAzer FRET B/G (CCF4-AM) Substrate Mixture to each well using a BioRAPTR dispenser and incubate the plates at room temperature for 2 hours. Measure fluorescence intensity at 460 and 530 nm emission and 405 nm excitation by an Envision detector. Data is expressed as the ratio of 460nm/530nm emissions. Add 4 uL of Cell-titer Glo to each well using BioRAPTR and incubate the plates at room temperature for […]. For cell viability readout that measures cytotoxicity, 4 ul/well of CellTiter-Glo reagent was added into the assay plates using a Flying Reagent Dispenser. After 30 min incubation at room temperature, the luminescence intensity in the plates was measured using a ViewLux plate reader.", "values": [{"smiles": "OC[C@@H](O)[C@@H](O[C@@H]1O[C@H](CO)[C@H](O)[C@H](O)[C@H]1O)[C@H](O)[C@@H](O)CO", "outcome": "inactive"}, {"smiles": "CCCC(CCC)C(=O)OC1C[C@H]2CC[C@@H](C1)[N+]2(C)C", "note": "(stereo not given in full)", "outcome": "inactive"}, {"smiles": "CCCCCCC/C=C/C=O", "outcome": "inactive"}, {"smiles": "CN[C@H](CC(C)C)C(=O)N[C@H]1C(=O)N[C@@H](CC(N)=O)C(=O)N[C@H]2C(=O)N[C@H]3C(=O)N[C@H](C(=O)N[C@H](C(=O)O)c4cc(O)cc(O)c4-c4cc3ccc4O)[C@H](O)c3ccc(c(Cl)c3)Oc3cc2cc(c3O[C@@H]2O[C@H](CO)[C@@H](O)[C@H](O)[C@H]2O[C@H]2C[C@](C)(N)[C@H](O)[C@H](C)O2)Oc2ccc(cc2Cl)[C@H]1O", "outcome": "inactive"}, {"smiles": "O=C1NCCN1", "outcome": "inactive"}, {"smiles": "c1ccc2c(c1)CCc1ccccc1N2", "outcome": "inactive"}, {"smiles": "NS(=O)(=O)Cc1noc2ccccc12", "outcome": "inactive"}, {"smiles": "Cc1ccc2c(ccc3ccccc32)c1", "outcome": "inactive"}, {"smiles": "Brc1ccccc1-c1ccccc1", "outcome": "inactive"}, {"smiles": "CCCCCCCC[N+](CCCCCCCC)(CCCCCCCC)CCCCCCCC", "AC50": "36.2 µM (active)"}, {"smiles": "[O-][N+](=Nc1ccccc1)c1ccccc1", "outcome": "inactive"}, {"smiles": "COc1nc(N)nc2nc[nH]c12", "outcome": "inactive"}, {"smiles": "COc1cccc2c1[C@@H]1CN(CCCCn3c(=O)[nH]c4c(sc5ncc(-c6ccccc6)nc54)c3=O)C[C@@H]1CO2", "AC50": "43.3 µM (active)"}, {"smiles": "Cc1cc(C)c(N=Nc2c(O)c(S(=O)(=O)O)cc3cc(S(=O)(=O)O)ccc23)cc1C", "outcome": "inactive"}, {"smiles": "Nc1ccc(C(=O)Nc2ccccc2N)cc1", "AC50": "20.9 µM (active)"}, {"smiles": "Cc1ccccc1N1CCN(CCc2nnc3n2CCCC3)CC1", "outcome": "inactive"}, {"smiles": "NCCCCCC(=O)O", "outcome": "inactive"}, {"smiles": "O=C(O)c1cc(Cl)cc(Cl)c1", "outcome": "inactive"}, {"smiles": "CC(=O)OC[C@H]1O[C@@H](n2ncc(=O)[nH]c2=O)[C@H](OC(C)=O)[C@@H]1OC(C)=O", "outcome": "inactive"}, {"smiles": "NCC[C@H](O)C(=O)N[C@@H]1C[C@H](N)[C@@H](O[C@H]2O[C@H](CN)CC[C@H]2N)[C@H](O)[C@H]1O[C@H]1O[C@H](CO)[C@@H](O)[C@H](N)[C@H]1O", "outcome": "inactive"}, {"smiles": "C[C@H](CCC(=O)O)[C@H]1CC[C@H]2[C@@H]3CC[C@@H]4C[C@H](O)CC[C@]4(C)[C@H]3C[C@H](O)[C@]12C", "AC50": "75.1 µM (active) and 36.4 µM (active)"}, {"smiles": "O=C(N/N=C/c1ccccc1O)c1ccncc1", "AC50": "8.16 µM (active)"}, {"smiles": "CNc1cc(OC)c(C(=O)N[C@H]2CCN(Cc3ccccc3)[C@H]2C)cc1Cl", "outcome": "inactive"}, {"smiles": "CCN(CC)Cc1cc(Nc2ccnc3cc(Cl)ccc23)ccc1O", "outcome": "inactive"}, {"smiles": "CC[C@@]1(O)C(=O)OCc2c1cc1n(c2=O)Cc2cc3c(CN(C)C)c(O)ccc3nc2-1", "AC50": "7.74 µM (active)"}, {"smiles": "CC(O)C(CO)C(C)O", "note": "(stereo not given)", "outcome": "inactive"}, {"smiles": "O=C(CCN1CCN2CCCC2C1)N1c2ccccc2Sc2ccc(Cl)cc21", "note": "(stereo not given)", "outcome": "inactive"}, {"smiles": "CN(C)CCN(C)CCN(C)C", "outcome": "inactive"}, {"smiles": "CC(C)(c1cc(Br)c(OCC(Br)CBr)c(Br)c1)c1cc(Br)c(OCC(Br)CBr)c(Br)c1", "note": "(stereo not given)", "outcome": "inactive"}, {"smiles": "Cn1cnc2c(F)c(Nc3ccc(Br)cc3Cl)c(C(=O)NOCCO)cc21", "outcome": "inactive"}, {"smiles": "CO[C@H]1/C=C/O[C@@]2(C)Oc3c(C)c(O)c4c(O)c(c(/C=N/N5CCN(C6CCCC6)CC5)c(O)c4c3C2=O)NC(=O)/C(C)=C\\C=C\\[C@H](C)[C@H](O)[C@@H](C)[C@@H](O)[C@@H](C)[C@H](OC(C)=O)[C@@H]1C", "AC50": "37.2 µM (active)"}, {"smiles": "O=C1c2ccccc2C(=O)C1(O)O", "AC50": "60.2 µM (active)"}, {"smiles": "CCOc1ccc2nc(N)sc2c1", "outcome": "inactive"}, {"smiles": "CC(=O)O[C@@H]1C(=O)O[C@@H]2[C@H]1OC(=O)[C@@H]2OC(C)=O", "outcome": "inactive"}, {"smiles": "C[C@H]1O[C@@H](n2cc(F)c(=O)[nH]c2=O)[C@H](O)[C@@H]1O", "outcome": "inactive"}, {"smiles": "O=CC=C(c1ccccc1)c1ccccc1", "AC50": "29.8 µM (active)"}, {"smiles": "Cc1cccc(C)c1NC(=O)C(C)N", "note": "(stereo not given)", "outcome": "inactive"}, {"smiles": "O=[N+]([O-])c1ccc2ncccc2c1", "outcome": "inactive"}, {"smiles": "O=P(O)(OCc1ccccc1)OCc1ccccc1", "outcome": "inactive"}, {"smiles": "OC[C@H](Cc1cccc(O)c1)[C@H](CO)Cc1cccc(O)c1", "outcome": "inactive"}]}]}
